# Bioassay records: PubChem BioAssay, Sanford-Burnham Center for Chemical Genomics
# Most compounds without a hit are left out; they make up all but 4% or so of the library.
# TROY NFkB inh: inhibitors of TROY-driven NF-kB signaling, primary screen, Q293 LMP1-TROYcd cells, NF-kB luciferase, uHTS. Q293 LMP1-TROYcd NF-kB luciferase reporter, 4 h. inhibition, % at 10 µM. 360,000 compounds, 0.98% hits;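 active = compounds whose plate-normalised and pattern-corrected inhibition of the luciferase reporter signal at the single screening dose is 50% or more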
# KKLEB cytotox: cytotoxicity in KKLEB CF airway cells, primary screen, cytotoxicity control for CF NF-kB inhibitor project, cell-based, uHTS, fluorescence assay plates; KKLEB CF airway cells viability, ATPlite luminescence, overnight; stronger effect = lower value; cells stimulated with P. aeruginosa culture filtrate; activity change (cytotoxicity), % at 5 µM; 360,000 compounds, 0.36% hits; AID 602141, 2011;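 active = corrected activity change at or below -50% at 5 µM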
# TWEAK-Fn14 inh: inhibitors of TWEAK-Fn14 signaling, primary screen, luciferase reporter cells, uHTS; TWEAK-stimulated Fn14 reporter cells, luciferase luminescence, 8 h; inhibition, % at 10 µM; 360,000 compounds, 2% hits; in the data active = inhibition above about 50%
# CF NFkB block: inhibitors of PAF-induced NF-kB signaling, primary screen, cell-based, GFP fluorescence, uHTS; KKLEB NF-kB-GFP reporter, GFP fluorescence overnight; inhibition, % at 5 µM; 360,000 compounds, 0.86% hits; AID 588850, 2011;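 active = at least 50% inhibition at 5 µM, scaled per plate between neutral and stimulator controls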;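 also: PAF is a Pseudomonas aeruginosa culture filtrate used as stimulus; plate controls were PAF-stimulated DMSO wells for no effect and unstimulated DMSO wells for full effect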
# Peg3 promoter: Peg3 promoter-driven luciferase inhibitors, primary screen, cell-based, HeLa, luciferase luminescence; HeLa PEG-Prom luciferase reporter, overnight; 360,000 compounds, 1.7% hits; inhibition, % at 20 µM;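 active = inhibition of at least 50% at 20 µM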
# HIF-2a inh: HIF-2a reporter inhibitors, primary screen, luminescence, 786-0 RCC cells | 786-0 RCC cells HIF-2a reporter, luciferase luminescence, overnight | AID 624352, 2012 | inhibition, % at 18.8 µM | 360,000 compounds, 0.72% hits;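 active = inhibition of the luminescence signal of 40% or more relative to plate controls, in a single-dose primary screen at 18.75 µM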
# Starred values were filed as active, the others as inactive; . = no result given.
SMILES,TROY NFkB inh,KKLEB cytotox,TWEAK-Fn14 inh,CF NFkB block,Peg3 promoter,HIF-2a inh
O=C(CN1C(=O)NC2(CCCCCC2)C1=O)c1ccc(OC(F)F)cc1OC(F)F,1,9,-8,-4,11,14
COC(=O)c1ccccc1NC(=O)c1ccc(-c2ccccc2F)o1,-32,-67*,-42,59*,-58,-111
COc1cc(OC)c(OC)cc1/C=C1\CCC/C(=C\c2cc(OC)c(OC)cc2OC)C1=O,11,-8,56*,7,72*,17
CCc1ccccc1N(C(=O)CNC(=O)c1ccco1)C(C(=O)NC1CCCC1)c1cccnc1 (centres undefined),-14,1,12,-3,-6,14
Cc1ccc(C)c(N2CCN(C(=O)CCS(=O)(=O)c3ccc4c(c3)NC(=O)C(C)S4)CC2)c1 (centres undefined),44,9,72*,9,34,4
O=C(NC1CCCCC1)C(c1ccc(F)cc1)N(CCc1ccccc1)C(=O)CN1C(=O)c2ccccc2S1(=O)=O (centres undefined),11,-20,3,19,79*,0
Cc1cc(C(=O)CCl)c(C)n1-c1c(C)n(C)n(-c2ccccc2)c1=O,3,6,24,39,60*,18
Cc1csc(NC(=O)c2nc3nccc(C)n3n2)n1,-34,-1,6,1,-123,-106
O=C(NCCc1ccc(Cl)cc1)c1cccc(NC2=NC3CS(=O)(=O)CC3S2)c1 (centres undefined),-8,10,10,0,1,6
CC[C@]12c3[nH]c4ccc(Cl)cc4c3CCN1C(=O)[C@@H](CC(=O)NC/C=C(\C)CCC=C(C)C)C[C@@H]2C(=O)N1CCN(C(=O)C2CC2)CC1,38,-4,44,19,60*,-28
NC(=O)c1ccsc1NC(=O)c1ccc2c(c1)CCCC2,20,-58*,48,-17,-125,-158
COc1cccc(COC(=O)Cc2ccc(S(=O)(=O)N3CCOCC3)s2)c1OC,-14,4,-5,1,4,3
Cc1cc(N2CCN(S(=O)(=O)c3ccc(Cl)cc3)CC2)c2ccccc2n1,53*,-9,31,20,11,5
COc1ccccc1NC(=O)Nc1nc(C(N)Cc2ccc(Cl)cc2)cs1 (centres undefined),16,-7,10,6,106*,11
O=C(NC(=S)Nc1cccc(Cl)c1N1CCCCC1)c1ccc2c(c1)OCCO2,70*,-7,71*,28,-28,-8
CCOc1ccc(NC(=O)CSc2nc3ccsc3c(=O)n2Cc2ccc(C(=O)O)cc2)cc1,0,12,18,5,1,6
COc1cc(CNCc2ccc(OC)c(OC)c2OC)cc(OC)c1,13,-8,4,2,71*,10
COc1ccc(C(=O)NC2CC2)cc1OC1CCN(Cc2ccc(NC(C)=O)cc2)CC1,-5,4,-5,4,4,12
Cc1cc(C(=O)COC(=O)c2ccc(O)cc2O)c(C)n1-c1ccc(OC(F)F)cc1,3,18,15,16,-1,12
O=S(=O)(Nc1c(O)ccc2ccccc12)c1ccc(F)cc1,54*,8,44,-4,-27,-24
O=C(NC1CCCCC1c1ccccc1)c1ccccc1 (centres undefined),1,5,-7,-5,7,7
COc1ccc(-c2cc(C(=O)NN)[nH]n2)cc1,41,5,53*,-5,-6,9
Cn1cc(S(=O)(=O)Nc2ccc3c(c2)OCCO3)cn1,62*,7,70*,7,-15,26
CC1CCC/C(=C\c2ccc(O)cc2)C1=O (centres undefined),-43,2,-14,6,-36,-13
CN(C)c1ccc(-c2c(-c3ccc4c(c3)OCO4)noc2-c2ccsc2)cn1,-45,0,-52,-9,-75,-140
SMILES,TROY NFkB inh,KKLEB cytotox,TWEAK-Fn14 inh,CF NFkB block,Peg3 promoter,HIF-2a inh
O=C(Cc1ccc(F)cc1)Nc1nc(-c2ccc(F)c(F)c2)cs1,75*,12,45,-30,-21,-92
COc1ccccc1C(=O)COC(=O)c1cc(=O)[nH]c2ccccc12,-34,-11,-19,21,-4,-89
O=C(Nc1cccc([N+](=O)[O-])c1)c1ccc2ccccc2c1O,21,-35,53*,37,-238,-454
O=C(O)COc1ccccc1/C=N/Nc1ccc(S(=O)(=O)N2CCOCC2)cc1[N+](=O)[O-],-5,8,-19,-8,68*,18
O=C(c1ccccc1NS(=O)(=O)c1ccc(F)cc1)N1CCOCC1,-9,-9,-2,5,7,6
CCCCOc1ccc2ccccc2c1C=O,-66,-3,-14,0,-154,-155
Cc1nnc(Sc2cc(NCCO)c([N+](=O)[O-])c3nonc23)s1,5,20,13,-10,31,25
Clc1ccc(OCCCNCc2ccccc2)c2ccccc12,-56,-53*,-38,43,93*,-5
COc1ccc(CC(N)c2csc(Nc3cc(NCc4ccco4)ncn3)n2)cc1 (centres undefined),-3,-4,15,12,30,7
O=C(O)c1ccc(Oc2nc3ccccc3s2)cc1,-31,10,28,-17,84*,-127
O=C(NCCCCCCCN1CCCCCCC1)C(C1CCCCC1)C1CCCCC1,1,-9,-53,15,36,-10
COC(=O)COc1ccc(S(=O)(=O)N2CCOCC2)cc1C,-12,8,15,-5,9,18
COc1cc(NC(=O)COc2ccccc2[N+](=O)[O-])ccc1NC(=O)c1cccs1,19,-9,-44,30,57*,-170
CN(C)CC1CC/C(=C\c2ccc(O)cc2)C1=O (centres undefined),-18,0,47,47,98*,88*
COc1ccc(C(=O)NC(=S)NNC(=O)COc2ccccc2)cc1,17,10,63*,12,23,16
Cc1cc(C)nc(SCCC(=O)Nc2ccccc2C)n1,-18,-11,106*,0,18,-2
CC(=O)OC1CC[C@@]2(C)C(CCC3C2CC(=O)[C@@]2(C)C3CC3CC(C)=CC(=O)C32)C1 (some centres undefined),2,-5,-14,-20,-2,-10
Cc1cc(C)c(CSc2ncc(-c3ccc([N+](=O)[O-])cc3)[nH]2)c(C)c1,57*,-6,41,0,36,-44
Cc1c(C(=O)N/N=C/c2cccc(O)c2)nnn1-c1nonc1N,-21,12,-11,-2,-23,-30
